Consider eight compounds from PubChem BioAssay AID1508601 (ICCB-Longwood Screening Facility, Harvard Medical School, 2020).

Hit rate of the full screen: of about 5,700 compounds, about 85 (1%) were called active. This is one part of a sample in which actives are shown more often than they occur. Cut-off read from the data, not from the text of the source: active = p53-positive nuclei above about 36% (passing the limit was not always enough); inactive = the rest.

Assay [1] is described as follows: nuclear p53 accumulation, HPV+ cells – imaging, p53-positive nuclei imaging, 24 h, 48 h (AID 1508601). The note with it: 24/48 h.
Assay [2] addresses Cellular tumor antigen p53 (Homo sapiens) (UniProt P04637). The assay is described as above. The note with it: 24/48 h, stronger effect = higher value.
The mark [3] stands for this setting: measured here: cell number at 24 h, Library stock concentration: 3.33 mM.
Setting [4] is: measured here: cell number at 48 h, Library stock concentration: 3.33 mM.
Setting [5] is: Library stock concentration: 3.33 mM.
[6] abbreviates: measured here: p53 positive nuclei at 24 h, Library stock concentration: 3.33 mM.
Where [7] appears, read: measured here: cell number at 24 h, concentration not given here.
Where [8] appears, read: measured here: cell number at 48 h, concentration not given here.
[9] abbreviates: measured here: p53 positive nuclei at 24 h, concentration not given here.
[10] abbreviates: measured here: cell number at 24 h, Library stock concentration: 80 uM.
[11] abbreviates: measured here: cell number at 24 h, Library stock concentration: 400 uM.
Where [12] appears, read: measured here: cell number at 24 h, Library stock concentration: 2 mM.
Where [13] appears, read: measured here: cell number at 24 h, Library stock concentration: 10 mM.
Where [14] appears, read: measured here: cell number at 48 h, Library stock concentration: 80 uM.
Where [15] appears, read: measured here: cell number at 48 h, Library stock concentration: 400 uM.
Setting [16] is: measured here: cell number at 48 h, Library stock concentration: 2 mM.
Where [17] appears, read: measured here: cell number at 48 h, Library stock concentration: 10 mM.
Setting [18] is: Library stock concentration: 80 uM.
[19] abbreviates: Library stock concentration: 400 uM.
Where [20] appears, read: Library stock concentration: 2 mM.
Where [21] appears, read: Library stock concentration: 10 mM.
The mark [22] stands for this setting: measured here: p53 positive nuclei at 24 h, Library stock concentration: 80 uM.
Setting [23] is: measured here: p53 positive nuclei at 24 h, Library stock concentration: 400 uM.
[24] abbreviates: measured here: p53 positive nuclei at 24 h, Library stock concentration: 2 mM.
Where [25] appears, read: measured here: p53 positive nuclei at 24 h, Library stock concentration: 10 mM.

Cellular tumor antigen p53 (Homo sapiens), sequence (P04637 whole entry, looked up): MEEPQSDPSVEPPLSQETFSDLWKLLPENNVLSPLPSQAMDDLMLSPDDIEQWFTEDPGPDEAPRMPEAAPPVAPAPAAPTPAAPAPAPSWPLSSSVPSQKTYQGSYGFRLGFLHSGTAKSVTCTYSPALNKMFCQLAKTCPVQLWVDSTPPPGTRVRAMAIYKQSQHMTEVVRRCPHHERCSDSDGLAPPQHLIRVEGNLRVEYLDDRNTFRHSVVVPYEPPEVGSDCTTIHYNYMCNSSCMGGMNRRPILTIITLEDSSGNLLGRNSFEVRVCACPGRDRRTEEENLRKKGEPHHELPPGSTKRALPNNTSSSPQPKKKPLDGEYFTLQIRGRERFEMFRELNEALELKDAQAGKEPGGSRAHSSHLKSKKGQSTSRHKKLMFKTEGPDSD

With `CC(C)CC(NC(=O)C(Cc1ccccc1)NC(=O)c1cnccn1)B(O)O` (stereo not drawn), the nuclei count, normalised in assay [1] (setting [3]) was 47.9%; in assay [1] (setting [4]), 41.9%. For the same compound, the p53-positive nuclei, normalised in assay [2] (setting [5]) is 106% (active); in assay [2] (setting [6]), 125%.
As to `CC(C)C[C@H](NC(=O)[C@@H](O)[C@H](N)Cc1ccccc1)C(=O)O`, the nuclei count, normalised in assay [1] (setting [7]) is 97.2%; in assay [1] (setting [8]), 105%. Further, the p53-positive nuclei, normalised was -0.0349% (inactive) in assay [2] (concentration not given here) and -0.0296% in assay [2] (setting [9]).
With `CC(C)CC(NC(=O)C(O)C(N)Cc1ccccc1)C(=O)O` (stereo not drawn), the nuclei count, normalised in assay [1] (setting [10]) stood at 115%; in assay [1] (setting [11]), 119%; in assay [1] (setting [12]), 104%; in assay [1] (setting [13]) it was 105%; in assay [1] (setting [14]), 111%; in assay [1] (setting [15]), 113%. Moreover, the nuclei count, normalised in assay [1] (setting [16]) came out at 108%; in assay [1] (setting [17]), 111%. The p53-positive nuclei, normalised was -0.159% (inactive) in assay [2] (setting [18]); -0.07% (inactive) in assay [2] (setting [19]); -0.0155% (inactive) in assay [2] (setting [20]); 0.0117% (inactive) in assay [2] (setting [21]); -0.122% in assay [2] (setting [22]); 0.00728% in assay [2] (setting [23]). Besides, the p53-positive nuclei, normalised in assay [2] (setting [24]) was -0.122%; in assay [2] (setting [25]), 0.0829%.
On to `CC(=O)NC(CSC(=S)NSc1ccc(SNC(=S)SCC(NC(C)=O)C(=O)O)cc1)C(=O)O` (stereo not drawn), for which the nuclei count, normalised worked out at 115% in assay [1] (measured here: cell number at 24 h, Library stock concentration: 500 nM); 108% in assay [1] (measured here: cell number at 24 h, Library stock concentration: 1.5 uM); 110% in assay [1] (measured here: cell number at 24 h, Library stock concentration: 4.6 uM); 114% in assay [1] (measured here: cell number at 24 h, Library stock concentration: 13.7 uM); 121% in assay [1] (measured here: cell number at 24 h, Library stock concentration: 41 uM); 119% in assay [1] (measured here: cell number at 24 h, Library stock concentration: 123 uM). Moreover, the nuclei count, normalised is 107% in assay [1] (measured here: cell number at 24 h, Library stock concentration: 370 uM); 105% in assay [1] (measured here: cell number at 24 h, Library stock concentration: 1.111 mM); 89.8% in assay [1] (measured here: cell number at 24 h, Library stock concentration: 3.333 mM); 64.7% in assay [1] (setting [13]); 111% in assay [1] (measured here: cell number at 48 h, Library stock concentration: 500 nM); 111% in assay [1] (measured here: cell number at 48 h, Library stock concentration: 1.5 uM). Besides, the nuclei count, normalised in assay [1] (measured here: cell number at 48 h, Library stock concentration: 4.6 uM) was 109%; in assay [1] (measured here: cell number at 48 h, Library stock concentration: 13.7 uM), 109%; in assay [1] (measured here: cell number at 48 h, Library stock concentration: 41 uM), 108%; in assay [1] (measured here: cell number at 48 h, Library stock concentration: 123 uM), 108%; in assay [1] (measured here: cell number at 48 h, Library stock concentration: 370 uM), 106%; in assay [1] (measured here: cell number at 48 h, Library stock concentration: 1.111 mM), 105%. Also, the nuclei count, normalised is 95.8% in assay [1] (measured here: cell number at 48 h, Library stock concentration: 3.333 mM) and 68.4% in assay [1] (setting [17]). In addition, the p53-positive nuclei, normalised in assay [2] (Library stock concentration: 500 nM) was -0.0484% (inactive); in assay [2] (Library stock concentration: 1.5 uM), -0.0573% (inactive); in assay [2] (Library stock concentration: 4.6 uM) it was 0.0306% (inactive); in assay [2] (Library stock concentration: 13.7 uM) it was -0.0501% (inactive); in assay [2] (Library stock concentration: 41 uM), -0.00296% (inactive); in assay [2] (Library stock concentration: 123 uM), -0.123% (inactive). The p53-positive nuclei, normalised in assay [2] (Library stock concentration: 370 uM) was -0.0406% (inactive); in assay [2] (Library stock concentration: 1.111 mM) it was 0.162% (inactive); in assay [2] (Library stock concentration: 3.333 mM), -0.108% (inactive); in assay [2] (setting [21]), 6.19% (inactive); in assay [2] (measured here: p53 positive nuclei at 24 h, Library stock concentration: 500 nM) it was -0.173%; in assay [2] (measured here: p53 positive nuclei at 24 h, Library stock concentration: 1.5 uM), -0.118%. In addition, the p53-positive nuclei, normalised in assay [2] (measured here: p53 positive nuclei at 24 h, Library stock concentration: 4.6 uM) was -0.113%; in assay [2] (measured here: p53 positive nuclei at 24 h, Library stock concentration: 13.7 uM) it was -0.173%; in assay [2] (measured here: p53 positive nuclei at 24 h, Library stock concentration: 41 uM) it was -0.0102%; in assay [2] (measured here: p53 positive nuclei at 24 h, Library stock concentration: 123 uM), -0.173%; in assay [2] (measured here: p53 positive nuclei at 24 h, Library stock concentration: 370 uM) it was -0.0536%; in assay [2] (measured here: p53 positive nuclei at 24 h, Library stock concentration: 1.111 mM) it was 0.0142%. Moreover, the p53-positive nuclei, normalised in assay [2] (measured here: p53 positive nuclei at 24 h, Library stock concentration: 3.333 mM) is -0.0287%; in assay [2] (setting [25]), 16%.
For the compound `COc1cccc2ccc(-c3ccc(C(=O)N(C)C)cc3)nc12`, the nuclei count, normalised in assay [1] (setting [7]) was 97.5%; in assay [1] (setting [8]) it was 101%. In addition, the p53-positive nuclei, normalised in assay [2] (concentration not given here) was 0.00257% (inactive); in assay [2] (setting [9]), 0.1%.
As for `c1ccc(C(OC2CCN(CCCc3nn[nH]n3)CC2)c2ccccc2)cc1`, the nuclei count, normalised in assay [1] (setting [7]) is 101%; in assay [1] (setting [8]), 102%. Besides, the p53-positive nuclei, normalised was 0.0542% (inactive) in assay [2] (concentration not given here) and 0.308% in assay [2] (setting [9]).
Take `COc1ccc(-c2ccc3ncc4c(c3c2)n(-c2ccc(N3CCNCC3)c(C(F)(F)F)c2)c(=O)n4C)cn1`: the nuclei count, normalised was 74.5% in assay [1] (setting [10]); 49.8% in assay [1] (setting [11]); 37.4% in assay [1] (setting [12]); 46.3% in assay [1] (setting [3]); 49.1% in assay [1] (setting [13]); 70.7% in assay [1] (setting [14]). For the same compound, the nuclei count, normalised in assay [1] (setting [15]) is 39.8%; in assay [1] (setting [16]) it was 21%; in assay [1] (setting [4]), 37.9%; in assay [1] (setting [17]), 37.2%. For the same compound, the p53-positive nuclei, normalised is 0.085% (inactive) in assay [2] (setting [18]); 22.1% (inactive) in assay [2] (setting [19]); 53.3% (active) in assay [2] (setting [20]); 2.2% (inactive) in assay [2] (setting [5]); -0.138% (inactive) in assay [2] (setting [21]); 0.126% in assay [2] (setting [22]). Moreover, the p53-positive nuclei, normalised in assay [2] (setting [23]) was 1.06%; in assay [2] (setting [24]), 14.2%; in assay [2] (setting [6]) it was 3.51%; in assay [2] (setting [25]) it was -0.0446%.
Regarding `COc1cc(OC)cc(-c2ccc3ncc4ccc(=O)n(-c5ccc(N6CCNCC6)c(C(F)(F)F)c5)c4c3c2)c1`, the nuclei count, normalised was 106% in assay [1] (setting [10]); 104% in assay [1] (setting [11]); 101% in assay [1] (setting [12]); 45.6% in assay [1] (setting [13]); 111% in assay [1] (setting [14]); 107% in assay [1] (setting [15]). In addition, the nuclei count, normalised is 103% in assay [1] (setting [16]) and 30.1% in assay [1] (setting [17]). The p53-positive nuclei, normalised in assay [2] (setting [18]) was 0.103% (inactive); in assay [2] (setting [19]), 0.257% (inactive); in assay [2] (setting [20]), -0.11% (inactive); in assay [2] (setting [21]), 10.5% (inactive); in assay [2] (setting [22]), -0.0535%; in assay [2] (setting [23]), 0.233%. The p53-positive nuclei, normalised in assay [2] (setting [24]) turned out to be 0.0288%; in assay [2] (setting [25]) it was 11.7%.
